# Assay outcomes from PubChem.
# HSP90 inh: HSP90 inhibitors, primary screen, cell lysate, luminescence. Heat shock protein HSP 90 (rabbit reticulocyte lysate; luciferase refolding). 290,000 tested, 0.91% active. inhibition, % at 5.6 µM. Rabbit reticulocyte lysate, luciferase refolding luminescence, 3 h. AID 1789, 2009;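 active = inhibition above the screen-wide mean plus 3 SD, computed separately per campaign, cut at about 16% in these data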;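 note: 0% = DMSO wells and 100% = 60 µM geldanamycin wells; inhibitors lower the luminescence because luciferase stays unfolded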
# TROY NFkB inh: inhibitors of TROY-driven NF-kB signaling, primary screen, Q293 LMP1-TROYcd cells, NF-kB luciferase, uHTS. inhibition, % at 10 µM. AID 1347056, 2019. Q293 LMP1-TROYcd NF-kB luciferase reporter, 4 h. 360,000 tested, 0.98% active;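 active = compounds whose plate-normalised and pattern-corrected inhibition of the luciferase reporter signal at the single screening dose is 50% or more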
# TWEAK Fn14 block: inhibitors of TWEAK-Fn14 signaling, primary screen, luciferase reporter cells, uHTS. TWEAK-stimulated Fn14 reporter cells, luciferase luminescence, 8 h. inhibition, % at 10 µM. 360,000 tested, 2% active. AID 1159606, 2016; in the data active = inhibition above about 50%
# HSF-1 act: HSF-1 activators, primary screen, NIH3T3-HGL cells, MG132 stress, luminescence, single point; NIH3T3-HGL HSF-1 luciferase reporter, 8 h; 100% = twice DMSO control signal; activation, % at 9 µM; 300,000 tested, 1.7% active; AID 504408, 2011;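 active = mean replicate activation of at least 50% with a set share of replicates each reaching 50%; inconclusive = only one of those two conditions met; inactive = mean below 50% and too few replicates reaching it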;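 note: 0% = median of the neutral control wells and 100% = twice that signal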
# HSF1 inh: HSF1 inhibitors in luciferase reporter cells, primary screen, cell-based, NIH3T3, luminescence | NIH3T3-HGL HSE-luciferase, MG132-induced, luminescence 8 h; active compounds read low | activity change, negative = inhibition, % at 7.5 µM (by protocol) | 300,000 tested, 0.77% active;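 active = more than half of replicate wells show activity change below -50%, luminescence cut by over half; inconclusive = some wells, but at most half, below -50%; inactive = no replicate well below -50%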;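 note: luciferase reports HSF-1 transcriptional activity via heat shock element; 0% = median of DMSO wells and -100% = zero luminescence signal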
# EBV LMP1 NFkB: EBV LMP1-driven NF-kappaB luciferase reporter inhibitors, primary screen, cell-based, luminescence, single point. LMP1-induced NF-kappaB luciferase reporter cells. inhibition, % at 12.5 µM. 350,000 tested, 0.69% active. AID 504558, 2011; in the data active = inhibition above about 41%; inconclusive = no clear call, values can overlap the other calls;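 note: 0% = neutral control wells and 100% = reference inhibitor control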
# * = called active by the depositor; ? = inconclusive; . = not tested or not shown. This is a sample that favours compounds with a hit; in the whole collection about 4.7% have one here.
SMILES,HSP90 inh,TROY NFkB inh,TWEAK Fn14 block,HSF-1 act,HSF1 inh,EBV LMP1 NFkB
CC(=O)c1ccc(NC(=O)c2ccc([N+](=O)[O-])o2)cc1,9,-10,4,91*,94,-36
O=C(Nc1ccccn1)c1ccc([N+](=O)[O-])cc1Cl,-2,-14,-7,26,10,-1
O=C(Nc1ccccc1)c1cc(C2CCCCN2S(=O)(=O)c2ccccc2)on1 (stereo not given),.,-85,0,.,.,.
O=C(Nc1ccccc1)C1Cc2c(-c3ccco3)ccnc2O1 (stereo not given),.,-12,-60,.,.,.
CCCNC(=O)c1ccccc1NS(=O)(=O)c1ccc(OC)c(OC)c1,0,-2,3,-2,-6,-10
Cc1sc(NC(=O)c2ccccc2)c(C#N)c1-c1ccccc1,-1,-25,-5,57*,33,-18
Cc1nn(-c2ccccc2)c(C)c1/C=N/NC(=O)c1cc(-c2ccc(Br)s2)[nH]n1,-4,13,69*,2,-2,15
O=C(O)C1C=CCC(C(=O)O)C1 (stereo not given),.,-17,3,.,.,1
CCOc1c2ccc(C(=O)NCc3ccccc3OC)cc2nn1CC,0,-4,-26,-74,-66*,3
O=C(NCCC1=CCCCC1)C1CC(=O)N(Cc2ccccc2)C1 (stereo not given),-2,5,95*,0,0,-3
Cc1ccc2[nH]cc(C(=O)CN3CCC4(CC3)OCCO4)c2c1,-3,-12,51*,3,0,-8
Cn1c(=O)c(=O)n(C)c2cc(S(=O)(=O)Nc3ccc4c(c3)OCCO4)ccc21,8,0,-2,-64,-60*,25
Clc1nc(-c2cccnc2)nc2scc(-c3ccccc3)c12,3,-34,14,72*,58,-23
CCCCCC[n+]1c(-c2ccccc2)csc1Nc1ccccc1,0,-41,-11,63*,22,7
COc1ccc(N=C2NC(=O)/C(=C\C=C\c3ccco3)S2)cc1,1,5,10,124*,73,-7
COc1cc(-c2cn(S(=O)(=O)c3cccc4nsnc34)nc2N)cc(OC)c1OC,0,6,-13,59*,19,-8
CCc1nccn1C(=O)c1cnn2c(C(F)F)cc(-c3ccc(C)cc3)nc12,4,8,54*,0,-1,-7
O=C(O)CCCCCn1c(SCC(=O)c2ccc(O)c(O)c2)nc2ccsc2c1=O,2,-1,17,2,3,-2
Cc1csc2nc(CSc3ccc(Cl)cc3)cn12,-1,-53,8,67*,72,-37
Cc1ccccc1OCCNC(=O)c1ccc2ccccc2n1,2,-43,-55,86*,44,-21
CC(C)(C)NC(=O)COC(=O)c1ccccc1OCC(=O)Nc1ccc(Br)cc1,2,-56,-23,69*,40,-30
Cn1nc(N)c2c(-c3ccccc3)c(C#N)c(N)nc21,-2,5,25,-75,-69*,2
O=c1cc(-c2ccc(O)c(O)c2)oc2ccc3ccccc3c12,.,78*,92*,.,.,52*
C=C(C)c1cccc(C(C)(C)NC(=O)Nc2ccc(C)cn2)c1,1,-14,22,15,9,3
Cc1c(Cl)cccc1NC(=O)Nc1cccnc1,-2,18,1,-3,-5,-4
SMILES,HSP90 inh,TROY NFkB inh,TWEAK Fn14 block,HSF-1 act,HSF1 inh,EBV LMP1 NFkB
COc1ccc(NC(=O)NNC(=O)c2cc3occc3n2C)c(OC)c1,3,-8,-1,133*,82,0
O=C(NCCC1=CCCCC1)C1CCC(=O)N(Cc2ccc(Cl)cc2)C1 (stereo not given),-4,9,-14,6,9,13
CCOC(=O)[C@]12CCCC=C1N(Cc1ccco1)C(=O)[C@H](CC(=O)NCC1CCCCC1)C2,.,9,4,.,.,.
Oc1ccc(C=NNc2nc3ccccc3s2)c(O)c1,.,3,60*,.,.,-11
Cc1ccsc1/C=N/Nc1nc2ccccc2s1,-3,0,40,66*,36,-44
Cc1cnc(C=O)c2cccc([N+](=O)[O-])c12,.,8,14,.,.,4
CC(C)(C)N(NS(=O)(=O)c1ccc(F)cc1)c1ccccc1,1,-12,0,57*,3,-6
CCC1C(=NO)C(CC)C(c2ccccc2)NC1c1ccccc1 (stereo not given),-3,38,-6,59*,12,-6
Cc1nc2ccc(S(=O)(=O)NC(C(=O)NCc3cccs3)C(C)C)cc2s1 (stereo not given),-4,12,3,-84,-81*,-1
COc1ccc(-c2nc(NC(=O)c3cc(C(C)(C)C)nn3C)sc2C)cc1,3,30,68*,-11,-9,24
COc1cccc(-c2ccc3c(c2)O[C@H](CN(C)C(=O)c2ccccc2F)[C@H](C)CN([C@H](C)CO)S3(=O)=O)c1,.,-8,-1,.,.,2
CC(C)c1ccc(NC(=O)Nc2nc(C(N)COCc3ccccc3)cs2)cc1 (stereo not given),.,15,-14,.,.,.
CC(=O)NCCc1nc2ccccc2n1CCCCOc1ccccc1,10,-5,15,54*,18,6
COC(=O)Cc1ccc(OC2(C)CCN(Cc3ccccc3)C2)cc1 (stereo not given),.,1,-12,.,.,.
CCOc1cc(CNc2ccc3c(c2)OCCO3)cc(Br)c1OCC,16*,77*,81*,-85,-82*,28
O=C(OCc1ccccc1)N1CCCC2CC1c1ccccc12 (stereo not given),.,0,5,.,.,-5
O=C(NCC(F)(F)F)c1cc2c(c(-c3cccc(-c4ccccc4F)c3)n1)[C@H](CCO)N(C(=O)CC1CC1)C2,.,5,25,.,.,.
CC(C)(C)OC(=O)N1CCC(C(=O)Nc2ccc(C(=O)NCCc3ccccc3)cc2)CC1,.,4,54*,.,.,-5
COc1ccc2[nH]c(=O)cc(C(=O)O)c2c1,-2,0,-8,-15,-1,-1
COc1cc(NC(=S)NC(C)(C)C)c(OC)cc1Cl,5,-6,11,63*,32,0
CN(C)c1ccc(N=Nc2ccccc2C(=O)OCC(=O)N2CCCC2)cc1,-3,-51,-5,-10,8,-5
CC1=NN(c2ccccc2)C(=O)C1N=Nc1ccc(C)cc1 (stereo not given),-2,.,.,20,2,.
